Shown are actives, neighbours in structure and some others; about 1.8% of the full set was active somewhere.
NOD2-RIPK2 inh = blocks binding of human NOD2 to RIPK2; O43353; CHO BLA complementation NOD2-RIPK2, CCF4 ratio; inhibition, % at 4.98 µM; 360,000 tested, 0.38% active; AID 624267; in the data active = inhibition above about 21%;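 also: 0% = vehicle only and 100% = reference blocker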
Mcl1-Noxa inh = disrupts binding of human Mcl-1 to Noxa peptide; Q07820; TR-FRET Mcl-1/Noxa peptide binding, 2 h; inhibition, % at 21.7 µM; 220,000 tested, 1.5% active;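 active = compounds that cut the protein-peptide binding signal by more than 50% relative to plate controls in a single-dose test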;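 also: His-tagged Mcl-1 with rhodamine Noxa BH3 peptide and terbium anti-His antibody; 0% = Mcl-1 plus Noxa peptide wells and 100% = peptide-only wells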
Target sequence (Q07820 whole entry, looked up): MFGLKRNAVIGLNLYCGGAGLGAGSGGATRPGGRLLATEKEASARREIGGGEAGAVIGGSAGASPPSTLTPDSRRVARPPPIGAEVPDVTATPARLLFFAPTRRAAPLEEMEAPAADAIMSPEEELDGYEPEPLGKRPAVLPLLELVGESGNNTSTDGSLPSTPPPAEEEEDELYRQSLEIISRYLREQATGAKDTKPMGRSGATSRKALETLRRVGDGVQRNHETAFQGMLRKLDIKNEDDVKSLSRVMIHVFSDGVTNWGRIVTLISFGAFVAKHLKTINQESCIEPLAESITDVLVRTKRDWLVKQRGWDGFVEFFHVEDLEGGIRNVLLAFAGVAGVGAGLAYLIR
Mcl1 Bid PPI = disrupts binding of human Mcl-1 to Bid peptide; Q07820; TR-FRET Mcl-1/Bid-Dy647 peptide binding, 1536-well; inhibition, % at 21.7 µM; 220,000 tested, 0.97% active;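 active = compounds that cut the binding signal by more than half at the single screening dose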;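 also: His-tagged Mcl-1 with europium anti-His antibody binding Bid BH3 peptide; 0% = Mcl-1 plus peptide wells and 100% = peptide-only wells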
Bim-Mcl-1 = human Bim-Mcl-1 interaction inhibition | 190,000 tested, 0.1% active | inhibition, % at 10 µM | Q07820 | Bead-based flow cytometry, Bim peptide-Mcl-1 binding; in the data active = inhibition above about 40%;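 also: 0% = no compound tracer wells and 100% = peptide blocker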
TLR4-MyD88 BLA = inhibitors of human TLR4-MyD88 binding; inhibition, % at 8.4 µM; HeLa CL3-4 TLR4/MyD88 BLA complementation, FRET ratio; 200,000 tested, 0.18% active; in the data active = inhibition above about 25%;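 also: 0% = vehicle and 100% = reference inhibitor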
TLR9-MyD88 block = blocks human TLR9 binding to MyD88 | Q9NR96+Q99836 | 340,000 tested, 0.21% active | inhibition, % at 4.98 µM | CHO BLA complementation TLR9-MyD88, CCF4 FRET ratio;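 active = inhibition above the mean over all tested compounds plus 3 SD, cut at about 21% in these data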;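 also: 0% = DMSO only wells and 100% = clavulanate BLA inhibitor control wells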
Starred values were filed as active, the others as inactive.

For CCOC(=O)C1CCN(CC(=O)N2C(C)CCCC2C)CC1 (stereo not drawn) the results were NOD2-RIPK2 inh -1, Mcl1-Noxa inh 30, Mcl1 Bid PPI 65*, Bim-Mcl-1 -1, TLR4-MyD88 BLA -1 and TLR9-MyD88 block -9.
Screening O=[N+]([O-])c1ccc(Cl)cc1N/N=C/c1ccncc1 returned NOD2-RIPK2 inh 4 and TLR9-MyD88 block -3.
`COc1ccc(N(CCCN2C(=O)c3cccc4cccc(c34)C2=O)C(=O)c2ccncc2)cc1` gave NOD2-RIPK2 inh 6, Mcl1-Noxa inh 1, Mcl1 Bid PPI -18, Bim-Mcl-1 -3, TLR4-MyD88 BLA 6 and TLR9-MyD88 block -4.
Screening Cn1c(CNc2nc(-c3ccccc3)cs2)nnc1SCC(=O)N1CCc2ccccc21 returned NOD2-RIPK2 inh -12, Mcl1-Noxa inh 5, Mcl1 Bid PPI -18, Bim-Mcl-1 51*, TLR4-MyD88 BLA -8 and TLR9-MyD88 block -7.
CCc1nc2sc3ccccc3c(=O)c2c(=O)n1Cc1ccco1 was read as NOD2-RIPK2 inh 8, Mcl1-Noxa inh 21, Mcl1 Bid PPI -7, Bim-Mcl-1 -1, TLR4-MyD88 BLA 3 and TLR9-MyD88 block -11.
`CC12CCC(C(=O)Nc3ccccc3N3CCOCC3)(CC1=O)C2(C)C` (stereo not drawn) gave NOD2-RIPK2 inh -13, Mcl1-Noxa inh 4, Mcl1 Bid PPI -8, Bim-Mcl-1 1, TLR4-MyD88 BLA -3 and TLR9-MyD88 block -3.
CC(C)(C)OC(=O)NC(Cc1ccccc1)C(=O)O (stereo not drawn) was read as NOD2-RIPK2 inh -5, Mcl1-Noxa inh 36, Mcl1 Bid PPI 60* and TLR9-MyD88 block 3.
For O=C(CSc1cccc2cccnc12)N/N=C/c1cccc(O)c1 the results were NOD2-RIPK2 inh 4, Mcl1-Noxa inh 18, Mcl1 Bid PPI -18, Bim-Mcl-1 3, TLR4-MyD88 BLA -1 and TLR9-MyD88 block 1.
For Cc1ccc(/C=C/C(=O)NCc2ccccn2)o1 the results were NOD2-RIPK2 inh 2, Mcl1-Noxa inh 74*, Mcl1 Bid PPI -75, Bim-Mcl-1 -8, TLR4-MyD88 BLA -18 and TLR9-MyD88 block -1.
COc1ccc(N/C=C2\C(=O)CCc3c2oc2cc(Cl)c(O)c(Cl)c32)cc1 was read as NOD2-RIPK2 inh -1, Mcl1-Noxa inh 74*, Mcl1 Bid PPI 86* and TLR9-MyD88 block -3.
Cc1cc(C)cc(OCC(=O)Nc2ccccc2C(=O)N2CCOCC2)c1 was read as NOD2-RIPK2 inh -4 and TLR9-MyD88 block 10.
Cc1cccc(C(=O)Nc2ccnc(-c3cccnc3)n2)c1 was read as NOD2-RIPK2 inh -2, Mcl1-Noxa inh 6, Mcl1 Bid PPI 91*, Bim-Mcl-1 -2, TLR4-MyD88 BLA 4 and TLR9-MyD88 block 9.
`CC1(C)Cc2c(ccc3ccccc23)/C(=C/C(=O)N2CCCCC2)N1` gave NOD2-RIPK2 inh 2, Mcl1-Noxa inh 22, Mcl1 Bid PPI -43, Bim-Mcl-1 42*, TLR4-MyD88 BLA -20 and TLR9-MyD88 block -11.
Screening Cc1noc(C(=O)N2CCN(c3ccccc3)CC2)c1Cl returned NOD2-RIPK2 inh -10 and TLR9-MyD88 block 0.
For Cc1ccc(C(=O)OCC(=O)Nc2ccc(N(C)C)cc2)cc1NC(=O)c1ccco1 the results were NOD2-RIPK2 inh -7, Mcl1-Noxa inh 79*, Mcl1 Bid PPI -50, Bim-Mcl-1 0, TLR4-MyD88 BLA -1 and TLR9-MyD88 block 1.
Cc1ccccc1C(=O)N=c1ccn(-c2nc3ccccc3nc2NS(=O)(=O)c2ccc(F)cc2)cc1 was read as NOD2-RIPK2 inh -3 and TLR9-MyD88 block 13.
Screening CCOC(=O)c1nnc(-c2ccc(C)cc2)nc1Sc1ccc(Cl)cc1 returned NOD2-RIPK2 inh 5, Mcl1-Noxa inh -9, Mcl1 Bid PPI 55*, Bim-Mcl-1 1, TLR4-MyD88 BLA 9 and TLR9-MyD88 block 1.
Screening Nc1nnc(SCC(=O)N2CCN(c3cccc(Cl)c3)CC2)n1-c1ccccc1 returned NOD2-RIPK2 inh -4, Mcl1-Noxa inh 1, Mcl1 Bid PPI -19, Bim-Mcl-1 -3, TLR4-MyD88 BLA 14 and TLR9-MyD88 block -1.
For Cc1ccc(C2C(C#N)=C(N)SC(N)=C2C#N)o1 the results were Mcl1-Noxa inh 84*, Mcl1 Bid PPI 11, Bim-Mcl-1 2 and TLR4-MyD88 BLA 1.
`CN1CCN(S(=O)(=O)c2ccc(NC(=S)NC(=O)c3ccccc3)cc2)CC1` gave NOD2-RIPK2 inh -11, Mcl1-Noxa inh 13, Mcl1 Bid PPI -28, Bim-Mcl-1 -2, TLR4-MyD88 BLA 6 and TLR9-MyD88 block -5.
Screening CCOc1cc(S(=O)(=O)n2cnc(C)c2)ccc1Cl returned NOD2-RIPK2 inh -5, Mcl1-Noxa inh 2, Mcl1 Bid PPI -3, Bim-Mcl-1 2, TLR4-MyD88 BLA -4 and TLR9-MyD88 block -16.
For O=C(N/N=C/c1cccs1)c1ccc(-n2cccc2)cc1 the results were NOD2-RIPK2 inh -3, Mcl1-Noxa inh 26, Mcl1 Bid PPI -33, Bim-Mcl-1 -1, TLR4-MyD88 BLA 19 and TLR9-MyD88 block 7.
Screening Cc1c(/C=N/Nc2ccc(F)cc2)c(O)n(C)c(=O)c1C#N returned NOD2-RIPK2 inh -2, Mcl1-Noxa inh 60*, Mcl1 Bid PPI -32, Bim-Mcl-1 0, TLR4-MyD88 BLA -5 and TLR9-MyD88 block 2.
Screening Cc1ccc2c(c1)c1ccc3c(c1n2C)C(=O)C=CC3=O returned NOD2-RIPK2 inh 1, Mcl1-Noxa inh 108*, Mcl1 Bid PPI 23 and TLR9-MyD88 block 14.
Cc1csc(NC(=O)CSc2nccn2C)n1 was read as NOD2-RIPK2 inh -7 and TLR9-MyD88 block -12.
Cn1c(-[n+]2c(-c3ccccc3)cc(-c3ccccc3)cc2-c2ccccc2)nc2cc([N+](=O)[O-])ccc21 was read as NOD2-RIPK2 inh 0, Mcl1-Noxa inh 64*, Mcl1 Bid PPI -22, Bim-Mcl-1 -2, TLR4-MyD88 BLA -11 and TLR9-MyD88 block -6.

High-throughput results as filed in PubChem BioAssay.
